Results as given in PubChem BioAssay (NCATS).
Non-standard residues stand in square brackets, D forms with d. Residues, ends and D or L forms follow the SMILES beside them. Orn = NCCC[C@H](N)C(=O)O

Assay: qHTS profiling for inhibitors of Plasmodium falciparum (3D7) proliferation (AID 743322);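 note: infected erythrocytes exposed to compound for 72 h before lysis; 100% = DMSO vehicle wells and 0% = 0.29 µM artemisinin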
Conditions: P. falciparum 3D7 proliferation; at 28.7 µM (top of the series) unless noted
Summary of the method: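 Erythrocytes infected with P. falciparum (0.3% parasitemia, 2.5% hematocrit) incubated with compounds 72 h at 37 C, 5% CO2. Lysis with saponin/Triton buffer containing SYBR Green I, overnight at room temperature in the dark; DNA fluorescence (485/535 nm) normalised to 0.29 uM artemisinin and DMSO.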

SMILES | remaining parasite growth % (stronger effect = lower value)
CN1CCC(CN2c3ccccc3Sc3ccccc32)C1 (centres undefined) | 32.6%
CC(C)C[C@@H]1NC(=O)[C@H](CCCN)NC(=O)[C@H](C(C)C)NC(=O)[C@@H]2CCCN2C(=O)[C@@H](Cc2ccccc2)NC(=O)[C@H](CC(C)C)NC(=O)[C@H](CCCN)NC(=O)[C@H](C(C)C)NC(=O)[C@@H]2CCCN2C(=O)[C@@H](Cc2ccccc2)NC1=O (cyclo(V[Orn]L[dF]PV[Orn]L[dF]P)) | -2.61%
C[C@@H]1CCC2[C@@H](C)[C@@H](O)O[C@@H]3O[C@@]4(C)CC[C@@H]1[C@@]23OO4 (some centres undefined) | -0.537%
CCN(CC)Cc1cc(Nc2ccnc3cc(Cl)ccc23)ccc1O | 1.29% [at 9.63 µM]
CCCC(=O)O[C@]1(C(=O)CCl)[C@H](C)C[C@@H]2[C@H]3CCC4=CC(=O)C=C[C@]4(C)[C@@]3(F)C(=O)C[C@@]21C | 0.271%

Assay: qHTS profiling for inhibitors of Plasmodium falciparum (DD2) proliferation (AID 743323)
Conditions: lower = more inhibition; at 28.7 µM (top of the series) unless noted
Summary of the method: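 SYBR Green fluorescence (ex 485, em 535 nm) of lysed cultures gives parasite DNA content; wells normalized to artemisinin (0.29 uM) and DMSO controls. Infected red cells: 0.3% parasitemia, 2.5% hematocrit, 72 h, 37 C.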

SMILES | activity, percent of control
CN1CCC(CN2c3ccccc3Sc3ccccc32)C1 (centres undefined) | 26.9%
CC(C)C[C@@H]1NC(=O)[C@H](CCCN)NC(=O)[C@H](C(C)C)NC(=O)[C@@H]2CCCN2C(=O)[C@@H](Cc2ccccc2)NC(=O)[C@H](CC(C)C)NC(=O)[C@H](CCCN)NC(=O)[C@H](C(C)C)NC(=O)[C@@H]2CCCN2C(=O)[C@@H](Cc2ccccc2)NC1=O (cyclo(V[Orn]L[dF]PV[Orn]L[dF]P)) | -0.499%
C[C@@H]1CCC2[C@@H](C)[C@@H](O)O[C@@H]3O[C@@]4(C)CC[C@@H]1[C@@]23OO4 (some centres undefined) | -0.207%
CCN(CC)Cc1cc(Nc2ccnc3cc(Cl)ccc23)ccc1O | 2.43% [at 9.63 µM]
CCCC(=O)O[C@]1(C(=O)CCl)[C@H](C)C[C@@H]2[C@H]3CCC4=CC(=O)C=C[C@]4(C)[C@@]3(F)C(=O)C[C@@]21C | 1.4%

Assay: qHTS profiling for inhibitors of Plasmodium falciparum (HB3) proliferation (AID 743324);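 note: 100% = DMSO vehicle wells and 0% = artemisinin-treated control wells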
Conditions: Plasmodium falciparum HB3 blood-stage proliferation; at 28.7 µM (top of the series) unless noted
Summary of the method: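 P. falciparum HB3 grown in erythrocytes (0.3% parasitemia, 2.5% hematocrit final) with compound for 72 h at 37 C, 5% CO2. Parasite DNA detected by SYBR Green after saponin/triton lysis overnight; normalized to 0.29 uM artemisinin and DMSO.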

SMILES | remaining proliferation (% of control), lower = more inhibition
CN1CCC(CN2c3ccccc3Sc3ccccc32)C1 (centres undefined) | 21.8%
CC(C)C[C@@H]1NC(=O)[C@H](CCCN)NC(=O)[C@H](C(C)C)NC(=O)[C@@H]2CCCN2C(=O)[C@@H](Cc2ccccc2)NC(=O)[C@H](CC(C)C)NC(=O)[C@H](CCCN)NC(=O)[C@H](C(C)C)NC(=O)[C@@H]2CCCN2C(=O)[C@@H](Cc2ccccc2)NC1=O (cyclo(V[Orn]L[dF]PV[Orn]L[dF]P)) | -1.03%
C[C@@H]1CCC2[C@@H](C)[C@@H](O)O[C@@H]3O[C@@]4(C)CC[C@@H]1[C@@]23OO4 (some centres undefined) | -0.144%
CCCC(=O)O[C@]1(C(=O)CCl)[C@H](C)C[C@@H]2[C@H]3CCC4=CC(=O)C=C[C@]4(C)[C@@]3(F)C(=O)C[C@@]21C | 1.97%
